In PubChem BioAssay:
Inconclusive results are not listed. Activity calls are given as the source filed them.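 How the source made its calls, unless noted: active means GFP signal, as percent of the solvent control, above the screen mean plus 3 SD, about 149; inconclusive means no reading because the compound's own fluorescence upset strain identification; inactive means the rest.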

Assays:
[1] = rapamycin-like changes in RPL19A-GFP expression – cell-based, S. cerevisiae, multiplex flow cytometry, primary screen (AID 1862; in the data active means percent of DMSO control GFP below about 86%;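 further: lower values mimic rapamycin by blocking the RPL19A rise seen in DMSO cells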); conditions: S. cerevisiae RPL19A-GFP strain, flow cytometry fluorescence, 3 h; at 10 µM; stronger effect = lower value
[2] = TOR pathway GLN3 branch reporter MEP2-GFP changes – S. cerevisiae, multiplex flow cytometry, primary screen (AID 1867;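 active means GFP response, as percent of the DMSO control, above the screen-wide mean plus 3 SD, about 139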;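 further: median GFP channel fluorescence of barcode-gated MEP2-GFP cells measured by flow cytometry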); conditions: S. cerevisiae MEP2-GFP strain, 3 h, at 10 µM, stronger effect = higher value, 100% means same as DMSO wells
[3] = TOR pathway RTG branch CIT2 reporter changes – S. cerevisiae, GFP fusion, multiplex flow cytometry, primary screen (AID 1870;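 active means percent response above a set limit, the screen-wide mean plus 3 SD, cut at about 130% in these data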;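 further: barcoded CIT2-GFP strain pooled with four other GFP strains with rapamycin as positive control; median GFP fluorescence per well over plate mean of DMSO wells so 100% = DMSO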); conditions: S. cerevisiae CIT2-GFP expression, 3 h, at 10 µM, stronger effect = higher value
[4] = TOR pathway LAP4-GFP level changes – S. cerevisiae, multiplex flow cytometry, primary screen (AID 1873); conditions: S. cerevisiae LAP4-GFP expression, 3 h, at 10 µM, stronger effect = higher value
[5] = yeast AGP1-GFP level changes, GLN3 branch – cell-based, multiplex flow cytometry, S. cerevisiae, primary screen (AID 1887;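 active means GFP signal above the screen-wide mean plus 3 SD, that is over about 124.5% of the solvent control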;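 further: AGP1-GFP fusion strain of S. cerevisiae within a five-strain barcoded multiplex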); conditions: 3 h, at 10 µM, stronger effect = higher value
[6] = reduced mouse 2C T cell binding to pMHC/ICAM-1 vesicles – MLPCN validation set, flow cytometry, LFA-1/ICAM-1 modulator project, pilot screen (AID 2523;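 active means response below a set limit, under 55% cells CD8-positive and vesicle-bound, and CD8 cells' 90th-percentile brightness under 279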;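 on vesicle binding response: mean PE anti-B7-1 fluorescence of CD8+ cells relative to row control; 100% = QL9-loaded vesicles with DMSO vehicle in the same plate row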); conditions: 2C mouse CD8+ T cells, at 7 µM, stronger effect = lower value; double positive events: measured here: CD8+/vesicle+ event percentage
[7] = biological target: Integrin beta-1 (Homo sapiens) + Integrin alpha-4 (Homo sapiens) (UniProt P13612+P05556); experiment: alpha4beta1 integrin LIBS antibody binding reduction – U937 cells, HUTS-21 mAb, flow cytometry, validation set, VLA-4 allosteric modulator project, pilot screen (AID 2674;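 active means inhibition above 50%, about 3 SD of the validation set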;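 further: antibody binding induced by the VLA-4 ligand LDV present at three times its Kd; 0% = LDV ligand with antibody and no compound and 100% = antibody without LDV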); conditions: HUTS-21 LIBS mAb binding, at 6.7 µM, stronger effect = higher value, binding induced by LDV ligand
Sequence of Integrin beta-1 (Homo sapiens) + Integrin alpha-4 (Homo sapiens) (P05556 whole entry, looked up): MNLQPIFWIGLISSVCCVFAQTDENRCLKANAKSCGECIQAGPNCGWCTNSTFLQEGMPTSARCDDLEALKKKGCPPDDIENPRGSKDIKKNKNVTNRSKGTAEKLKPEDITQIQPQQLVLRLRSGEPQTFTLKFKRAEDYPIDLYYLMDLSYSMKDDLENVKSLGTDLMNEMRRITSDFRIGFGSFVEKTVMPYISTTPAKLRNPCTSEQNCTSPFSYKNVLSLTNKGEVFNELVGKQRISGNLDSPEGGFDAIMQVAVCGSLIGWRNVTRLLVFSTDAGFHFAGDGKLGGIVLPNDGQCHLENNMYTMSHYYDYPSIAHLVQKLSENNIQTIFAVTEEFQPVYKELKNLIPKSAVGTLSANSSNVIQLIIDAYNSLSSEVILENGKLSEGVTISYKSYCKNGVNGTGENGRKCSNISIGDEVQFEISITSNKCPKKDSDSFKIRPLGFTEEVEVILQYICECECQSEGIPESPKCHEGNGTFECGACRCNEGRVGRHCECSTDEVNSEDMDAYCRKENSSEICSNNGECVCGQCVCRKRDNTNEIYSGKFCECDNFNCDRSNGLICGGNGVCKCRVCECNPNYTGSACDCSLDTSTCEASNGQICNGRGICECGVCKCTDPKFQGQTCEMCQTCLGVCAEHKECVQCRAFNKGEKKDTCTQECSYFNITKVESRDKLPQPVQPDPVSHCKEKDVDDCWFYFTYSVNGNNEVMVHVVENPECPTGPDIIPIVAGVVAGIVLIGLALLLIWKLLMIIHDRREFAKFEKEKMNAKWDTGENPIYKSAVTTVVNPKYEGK
Sequence of Integrin beta-1 (Homo sapiens) + Integrin alpha-4 (Homo sapiens) (P13612 whole entry, looked up): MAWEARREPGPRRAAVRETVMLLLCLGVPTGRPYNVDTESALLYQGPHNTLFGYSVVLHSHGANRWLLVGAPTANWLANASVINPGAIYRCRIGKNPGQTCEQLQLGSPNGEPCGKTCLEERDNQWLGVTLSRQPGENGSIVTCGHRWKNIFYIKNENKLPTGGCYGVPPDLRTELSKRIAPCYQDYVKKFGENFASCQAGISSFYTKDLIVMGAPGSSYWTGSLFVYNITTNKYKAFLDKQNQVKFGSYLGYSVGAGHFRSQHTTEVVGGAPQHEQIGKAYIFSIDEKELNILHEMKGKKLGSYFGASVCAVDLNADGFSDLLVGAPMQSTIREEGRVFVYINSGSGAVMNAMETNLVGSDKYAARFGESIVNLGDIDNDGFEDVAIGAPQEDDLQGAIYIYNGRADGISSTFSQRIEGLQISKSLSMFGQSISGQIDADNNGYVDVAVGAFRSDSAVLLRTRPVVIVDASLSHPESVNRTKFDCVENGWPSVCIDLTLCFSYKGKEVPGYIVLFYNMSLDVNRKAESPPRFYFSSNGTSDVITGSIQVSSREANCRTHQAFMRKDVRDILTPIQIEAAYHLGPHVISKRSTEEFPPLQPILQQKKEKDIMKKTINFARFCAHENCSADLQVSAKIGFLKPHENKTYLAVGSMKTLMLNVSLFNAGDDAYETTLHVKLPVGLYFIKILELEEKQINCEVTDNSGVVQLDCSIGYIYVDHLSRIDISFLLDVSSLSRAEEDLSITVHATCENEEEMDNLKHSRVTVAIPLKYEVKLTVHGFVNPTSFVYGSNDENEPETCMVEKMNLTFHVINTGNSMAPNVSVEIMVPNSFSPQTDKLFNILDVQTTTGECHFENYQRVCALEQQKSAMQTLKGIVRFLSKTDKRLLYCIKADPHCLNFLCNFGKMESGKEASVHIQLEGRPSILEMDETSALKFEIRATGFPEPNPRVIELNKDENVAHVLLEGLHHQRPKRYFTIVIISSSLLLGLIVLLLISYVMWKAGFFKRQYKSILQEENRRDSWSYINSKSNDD

[8] = calorie-restriction mimetic ROS inhibitors, yeast – validation compound set, pilot screen (AID 2706;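 active means superoxide response below 65% of plate, a cut near 3 SD across the whole screen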;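 further: yeast exposed to compound for one week at 30 degrees C before staining; 100% = mean of all compound wells on the same plate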); conditions: S. cerevisiae aging, superoxide DHE fluorescence; at 10 µM, stronger effect = lower value
[9] = biological target: Beta-adrenergic receptor kinase 1 (Homo sapiens) (UniProt P25098); experiment: GRK2 binders displacing RNA aptamer, biochemical, validation, human GRK2, bead flow cytometry (AID 488806;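 active means aptamer binding inhibition above 30%, about 3 SD of noise from non-fluorescent compounds; inactive means inhibition at or below 30%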); conditions: bead-bound GRK2, FAM-aptamer displacement, at 10 µM, stronger effect = higher value
Sequence of Beta-adrenergic receptor kinase 1 (Homo sapiens) (P25098 whole entry, looked up): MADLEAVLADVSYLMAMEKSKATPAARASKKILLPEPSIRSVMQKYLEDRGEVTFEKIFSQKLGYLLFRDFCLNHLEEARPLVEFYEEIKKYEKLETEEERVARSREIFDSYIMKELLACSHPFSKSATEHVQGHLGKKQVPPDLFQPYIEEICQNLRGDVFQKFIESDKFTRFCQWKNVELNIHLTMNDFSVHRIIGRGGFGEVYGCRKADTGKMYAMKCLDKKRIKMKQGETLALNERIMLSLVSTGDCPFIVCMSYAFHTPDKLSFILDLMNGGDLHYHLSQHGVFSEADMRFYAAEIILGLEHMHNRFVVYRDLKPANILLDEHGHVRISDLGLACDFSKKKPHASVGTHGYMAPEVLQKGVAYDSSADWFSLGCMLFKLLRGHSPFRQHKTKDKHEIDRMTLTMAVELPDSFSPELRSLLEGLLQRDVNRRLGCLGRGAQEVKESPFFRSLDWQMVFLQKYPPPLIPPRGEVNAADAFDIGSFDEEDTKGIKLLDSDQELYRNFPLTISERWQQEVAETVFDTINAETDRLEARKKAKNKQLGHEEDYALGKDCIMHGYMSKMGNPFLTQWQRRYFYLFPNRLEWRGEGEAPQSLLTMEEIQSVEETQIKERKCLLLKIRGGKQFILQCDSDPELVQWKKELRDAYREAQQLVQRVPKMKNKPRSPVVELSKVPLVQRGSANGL

[10] = cytosolic pH regulators acting via V-ATPase – S. cerevisiae, pHLuorin, HTS validation (AID 504600; in the data active means response above about 15%;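 further: plate controls were DMSO for no effect and reference compound for full effect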); conditions: V-ATPase proton transport, at 10 µM, stronger effect = higher value
[11] = tested on: anti-desmoglein-3 scFv antibody binding to human DSG3; experiment: blockers of pathogenic pemphigus antibody–desmoglein-3 binding – biochemical, validation compound set, bead-based, flow cytometry, pilot screen (AID 588368;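 active means binding below the plate cutoff, the plate median minus 3 SD, with a reading above zero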;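 further: signal is the median channel fluorescence of bead-bound GFP antibody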); conditions: Protein G beads, DSG3-Fc, scFv-GFP binding, at 10 µM, stronger effect = lower value
[12] = Nile Red efflux blockade in pump-expressing yeast – validation compound set, multiplex, phenotypic, pilot screen (AID 588506;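 active means efflux inhibition above 0.42, the validation set average plus 4 SD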;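 further: Nile Red retained in cells so higher fluorescence means more efflux inhibition; 0 = negative control wells and 1 = enniatin B 25 µM full block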); conditions: S. cerevisiae pump-expressing triplex, Nile Red efflux flow cytometry; at 10 µM; stronger effect = higher value; the pumps come from Candida albicans
[13] = biological target: ATP-binding cassette sub-family B member 6 (Homo sapiens) (UniProt Q9NP58); experiment: blockers of ABCB6-driven porphyrin uptake – K562-ABCB6 cells, flow cytometry, validation set, pilot screen (AID 588550;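 active means inhibition above the screen-wide mean plus 3 SD, about 51%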;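 further: 0% = DMSO wells and 100% = benzethonium chloride 70 µM positive control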); conditions: K562-ABCB6 porphyrin accumulation, 1 h, at 10 µM, stronger effect = higher value
Sequence of ATP-binding cassette sub-family B member 6 (Homo sapiens) (Q9NP58 whole entry, looked up): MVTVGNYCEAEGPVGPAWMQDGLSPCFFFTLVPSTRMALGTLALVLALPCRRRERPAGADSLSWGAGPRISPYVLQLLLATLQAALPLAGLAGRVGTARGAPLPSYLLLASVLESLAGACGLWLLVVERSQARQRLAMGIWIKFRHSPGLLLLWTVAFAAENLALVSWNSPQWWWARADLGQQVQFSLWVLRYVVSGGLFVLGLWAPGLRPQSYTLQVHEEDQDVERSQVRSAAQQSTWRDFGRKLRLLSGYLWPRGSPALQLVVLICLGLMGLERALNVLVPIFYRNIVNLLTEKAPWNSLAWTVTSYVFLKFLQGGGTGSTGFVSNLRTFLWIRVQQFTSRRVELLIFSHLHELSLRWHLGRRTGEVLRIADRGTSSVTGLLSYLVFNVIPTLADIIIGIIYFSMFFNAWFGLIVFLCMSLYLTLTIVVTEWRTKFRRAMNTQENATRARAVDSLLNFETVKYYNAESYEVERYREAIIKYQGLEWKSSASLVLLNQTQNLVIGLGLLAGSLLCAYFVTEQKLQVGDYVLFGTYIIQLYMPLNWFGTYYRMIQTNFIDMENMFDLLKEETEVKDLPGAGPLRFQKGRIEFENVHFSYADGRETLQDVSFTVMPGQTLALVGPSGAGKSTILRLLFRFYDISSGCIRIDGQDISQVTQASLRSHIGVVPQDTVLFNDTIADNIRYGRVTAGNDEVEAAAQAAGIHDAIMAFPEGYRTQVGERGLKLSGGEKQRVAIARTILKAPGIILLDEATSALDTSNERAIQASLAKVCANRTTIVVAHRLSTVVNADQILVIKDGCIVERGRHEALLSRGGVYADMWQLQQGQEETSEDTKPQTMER

[14] = AML differentiation inducers, ER-HoxA9 marrow cells – cell-based, GFP/MAC1 double positive, flow cytometry, validation set, primary screen (AID 588685;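 active means differentiation response of at least 50%, scaled between solvent and reference control, from cells with both markers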;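 further: compound exposure lasts four days before antibody staining and flow analysis; 0% = DMSO wells and 100% = 5 µM fulvestrant positive control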); conditions: stronger effect = higher value, normalized: vehicle 0, fulvestrant 100
[15] = biological target: AP-2 complex subunit beta (Homo sapiens) (UniProt P63010); experiment: beta-arrestin/AP2 interaction blockers – biochemical, validation set, GST-AP2 beads, flow cytometry, pilot screen (AID 504541;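 active means inhibition above 54%, about 3 SD of non-fluorescent compounds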;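 further: AP2 carries R879A mutation and is captured from E. coli lysate; bead-bound FITC arrestin peptide fluorescence measuring arrestin peptide binding to AP2; 0% = DMSO wells and 100% = excess unlabeled arrestin peptide control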); conditions: FITC arrestin peptide, at 10 µM, stronger effect = higher value, AP2 beta2 appendage fragment, R879A mutant
Sequence of AP-2 complex subunit beta (Homo sapiens) (P63010 whole entry, looked up, the tested form may be a part, one chain of several): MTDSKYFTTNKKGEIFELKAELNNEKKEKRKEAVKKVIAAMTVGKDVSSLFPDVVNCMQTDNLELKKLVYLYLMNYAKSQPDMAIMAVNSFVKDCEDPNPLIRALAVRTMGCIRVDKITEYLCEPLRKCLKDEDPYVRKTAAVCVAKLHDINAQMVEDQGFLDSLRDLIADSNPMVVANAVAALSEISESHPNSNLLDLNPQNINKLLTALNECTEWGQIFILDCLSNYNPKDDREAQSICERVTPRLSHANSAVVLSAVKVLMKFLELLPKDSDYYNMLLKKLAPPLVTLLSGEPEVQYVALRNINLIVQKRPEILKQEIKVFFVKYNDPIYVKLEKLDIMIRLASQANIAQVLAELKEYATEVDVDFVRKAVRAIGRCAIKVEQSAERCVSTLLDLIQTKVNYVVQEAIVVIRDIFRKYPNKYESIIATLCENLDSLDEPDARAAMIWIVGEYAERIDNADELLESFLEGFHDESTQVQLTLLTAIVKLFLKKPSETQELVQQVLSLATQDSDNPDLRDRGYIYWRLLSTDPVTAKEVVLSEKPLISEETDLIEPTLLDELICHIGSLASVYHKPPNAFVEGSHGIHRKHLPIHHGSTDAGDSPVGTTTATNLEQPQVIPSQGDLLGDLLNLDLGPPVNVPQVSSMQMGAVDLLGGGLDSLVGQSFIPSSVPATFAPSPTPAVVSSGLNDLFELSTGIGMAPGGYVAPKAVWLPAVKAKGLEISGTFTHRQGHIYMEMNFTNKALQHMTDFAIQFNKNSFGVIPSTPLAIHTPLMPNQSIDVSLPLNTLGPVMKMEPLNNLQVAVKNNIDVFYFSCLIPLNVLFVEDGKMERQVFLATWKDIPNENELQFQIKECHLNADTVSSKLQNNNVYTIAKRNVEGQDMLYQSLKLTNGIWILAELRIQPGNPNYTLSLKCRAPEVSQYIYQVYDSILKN

[16] = biological target: Beta-2 adrenergic receptor (Homo sapiens) (UniProt P07550); experiment: agonist-induced loss of surface beta2AR – cell-based, FAP fluorogen, flow cytometry, validation set, pilot screen (AID 504459;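 active means percent response above 42, roughly 3 SD of non-fluorescent test compounds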;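 further: agonist-driven loss of surface beta2AR via internalization measured by FAP dye flow cytometry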); conditions: Am2.2-beta2AR cells, at 10 µM, stronger effect = higher value
Sequence of Beta-2 adrenergic receptor (Homo sapiens) (P07550 whole entry, looked up): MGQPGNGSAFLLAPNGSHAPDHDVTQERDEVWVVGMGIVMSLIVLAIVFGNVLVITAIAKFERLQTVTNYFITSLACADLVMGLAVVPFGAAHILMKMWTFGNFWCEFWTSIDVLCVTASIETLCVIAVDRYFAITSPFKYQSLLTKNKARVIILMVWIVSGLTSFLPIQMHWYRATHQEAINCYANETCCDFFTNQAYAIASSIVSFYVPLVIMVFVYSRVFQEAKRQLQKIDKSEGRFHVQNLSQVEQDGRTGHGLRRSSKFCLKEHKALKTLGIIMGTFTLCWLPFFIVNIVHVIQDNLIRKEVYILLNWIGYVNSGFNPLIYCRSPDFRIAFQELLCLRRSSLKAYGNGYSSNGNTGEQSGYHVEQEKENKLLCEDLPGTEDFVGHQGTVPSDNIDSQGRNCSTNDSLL

SMILES	percent of DMSO control GFP [1]	GFP response vs DMSO [2]	percent response of DMSO control [3]	GFP response vs DMSO [4]	GFP response, % of DMSO [5]	double positive events [6] [%]	vesicle binding response [6]	inhibition [7]	superoxide response (% of plate) [8]	aptamer binding inhibition [9]	response [10]	binding (% of control) [11]	efflux inhibition (fraction of control) [12]	inhibition [13]	differentiation response [14]	inhibition [15]	response [16]
O=C(Nc1ccc(Oc2c(F)c(F)c(F)c(F)c2F)cc1)OC1CCN2Cc3ccccc3N=C12 (configuration not stated)	107% (inactive)	105% (inactive)	97.9% (inactive)	98.4% (inactive)	96.4% (inactive)	53.8	123% (inactive)	-184% (inactive)	85.7% (inactive)	0% (inactive)	-2.8% (inactive)	98.8% (inactive)	1.47 (active)	1% (inactive)	70.8% (active)		
COc1ccc(C2(CCN=Cc3ccc(N(C)C)cc3)CCOC(C)(C)C2)cc1 (configuration not stated)	104% (inactive)	102% (inactive)	99.8% (inactive)	95.4% (inactive)	95.2% (inactive)	58.8	222% (inactive)	-3.97% (inactive)	98.3% (inactive)	0% (inactive)	-4.5% (inactive)	128% (inactive)	-0.24 (inactive)	12% (inactive)	7.87% (inactive)	-3.62% (inactive)	
CC(C)NNC(=O)c1ccncc1	100% (inactive)	101% (inactive)	107% (inactive)	114% (inactive)	111% (inactive)	55.2	178% (inactive)	-7.7% (inactive)	101% (inactive)	2% (inactive)	-0.37% (inactive)	98.7% (inactive)	0.22 (inactive)	3% (inactive)	-26% (inactive)	-13.9% (inactive)	
Cn1c2ccccc2c2cc(/C=C(\NC(=O)c3ccccc3)C(=O)O)ccc21	95.6% (inactive)	90.8% (inactive)	106% (inactive)	92.3% (inactive)	95.7% (inactive)	58	107% (inactive)	-9.57% (inactive)	111% (inactive)	3% (inactive)	1.01% (inactive)	96.5% (inactive)	-0.43 (inactive)	10% (inactive)	-14.7% (inactive)	-8.15% (inactive)	
C[C@]12CC[C@@H]3c4cc(O)c(O)cc4CC[C@H]3[C@@H]1CC[C@@H]2O	98.8% (inactive)	98.3% (inactive)	95.4% (inactive)	81.5% (inactive)	90% (inactive)	65.9	236% (inactive)	16.1% (inactive)		3% (inactive)	-0.25% (inactive)	96.1% (inactive)	0.49 (active)	5% (inactive)	8.06% (inactive)	2.25% (inactive)	0.11% (inactive)
CCOC(=O)c1cccc(C(=O)OCC)n1	102% (inactive)	98.3% (inactive)	100% (inactive)	84.1% (inactive)	95.7% (inactive)	62.1	28.3% (inactive)	-2.53% (inactive)		0% (inactive)	-1.45% (inactive)	103% (inactive)	0.68 (active)	5% (inactive)	29.6% (inactive)	5.21% (inactive)	-0.16% (inactive)
Oc1c(Cl)cc(Cl)c(Cl)c1Cc1c(O)c(Cl)cc(Cl)c1Cl	107% (inactive)	113% (inactive)	108% (inactive)	96.8% (inactive)	93.1% (inactive)	51.2	24.1% (active)	7.43% (inactive)	79.3% (inactive)	-1% (inactive)	0.14% (inactive)	105% (inactive)	0.19 (inactive)	8% (inactive)	0.82% (inactive)		
COc1ccc(CCN(C)CCCC(C#N)(c2ccc(OC)c(OC)c2)C(C)C)cc1OC (configuration not stated)	105% (inactive)	104% (inactive)	98.8% (inactive)	95.4% (inactive)	99.7% (inactive)	63.8	183% (inactive)	2.56% (inactive)	101% (inactive)	-1% (inactive)	1.25% (inactive)	102% (inactive)		2% (inactive)	24% (inactive)	53.9% (inactive)	
COc1ccc(Cc2nc(-c3ccc(Br)cc3)no2)cc1	100% (inactive)	103% (inactive)	101% (inactive)	95.3% (inactive)	102% (inactive)	40		-12.9% (inactive)	117% (inactive)	-1% (inactive)	-2.85% (inactive)	99.3% (inactive)	0.14 (inactive)	-4% (inactive)	48.1% (inactive)	58.9% (active)	-5.31% (inactive)
OC[C@H]1O[C@@H](n2cnc3c(Nc4ccccc4)ncnc32)[C@H](O)[C@@H]1O	92.4% (inactive)	118% (inactive)	112% (inactive)	73.2% (inactive)		62.8	139% (inactive)	-9.06% (inactive)	110% (inactive)	1% (inactive)	-0.49% (inactive)	103% (inactive)	0.3 (inactive)	10% (inactive)	2.46% (inactive)	-2.59% (inactive)	-8.38% (inactive)
